In PubChem BioAssay AID1626 (SRMLSC, 2009):
Where “and” joins values, the source holds several entries; their conditions need not be identical. Identical values can stand only once. About 2,000 (0.91%) of roughly 220,000 compounds were called active. About 2% were inconclusive and are not listed. Not all results are given here. Entries with a potency or affinity are not part of this list. Values without a mark were called inactive. Cut-off read from the data, not from the text of the source: inconclusive = inhibition above about 80% without an active follow-up result; inactive = below that; test concentration not stated here.

Assay: M. tuberculosis H37Rv growth inhibitors, H37Rv strain (AID 1626);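 note: bacteria incubated seven days before Alamar blue readout; 0% = bacteria only wells and 100% = bacteria with antibiotic wells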
Details: active compounds read high, concentration not given here

Q: For `Cn1c(SCC(=O)N/N=C/c2cccnc2)nnc1-c1ccccc1`, which inhibition is on record?
A: -5.36%

Q: For `Cc1ccc(C(=O)OCC(=O)NC(C)C)cc1S(=O)(=O)N1CCOCC1`, which inhibition is on record?
A: -1.79%

Q: With `CN(Cc1ccccc1)S(=O)(=O)c1ccc(NC(=S)NC(=O)C(C)(C)C)cc1` as the molecule, how does the inhibition read?
A: 9.18%

Q: Which inhibition does the source give for `COc1cc(CN2CCCC(C(=O)c3ccc4c5c(cccc35)CC4)C2)cc(OC)c1O` (stereo not drawn) here?
A: -1.67%

Q: For `CC(C)c1[nH]nc2c1C(c1ccco1)C(C#N)=C(N)O2` (stereo not drawn), which inhibition is on record?
A: -5.64%

Q: Which inhibition does the source give for `O=C1CC(C(=O)O)C2(CCCC2)O1` (stereo not drawn) here?
A: 9.23%

Q: Which inhibition does the source give for `Cc1ccc(N(CC(=O)NC2CCCC2)C(=O)CCCC(=O)Nc2ccccn2)cc1C` here?
A: 10%

Q: For `COc1ccccc1Sc1nc(-c2ccccc2)ncc1OC`, which inhibition is on record?
A: -2.36%

Q: Which inhibition does the source give for `Clc1ccccc1Sc1ccc(-c2ccccn2)s1` here?
A: -5.02%

Q: With `O=C(O)c1cnc(-c2ccccc2)nc1Sc1ccccc1Cl` as the molecule, how does the inhibition read?
A: 1.01%

Q: With `COc1cnc(-c2ccccn2)nc1NC(C)C` as the molecule, how does the inhibition read?
A: 75.4%

Q: Which inhibition does the source give for `CC12CN3CC(C)(CN(C1)C3c1cccnc1)C2=O` (stereo not drawn) here?
A: -0.26%

Q: For `O=C(NC(=S)NCCN1CCOCC1)c1ccccc1`, which inhibition is on record?
A: -16.1%

Q: For `CCOC(=O)C1CCCN(C(=O)c2ccc([N+](=O)[O-])c(C)c2)C1` (stereo not drawn), which inhibition is on record?
A: -2.07%

Q: For `CCOC(=O)C1CCCN(c2cc(NCCCO)c([N+](=O)[O-])c3nonc23)C1` (stereo not drawn), which inhibition is on record?
A: 1.76%

Q: With `Cc1n[nH]c(=O)n1-c1ccc(OCc2ccccc2)cc1` as the molecule, how does the inhibition read?
A: -0.14%

Q: Which inhibition does the source give for `Cc1cc(-c2nnc(SCC(=O)c3ccc(F)cc3)o2)no1` here?
A: 3.52%

Q: For `Fc1ccccc1-c1nc(N2CCCCC2)c2ccccc2n1`, which inhibition is on record?
A: 7.2%

Q: With `c1cncc(-c2nc(N3CCOCC3)c3ccccc3n2)c1` as the molecule, how does the inhibition read?
A: -2.03%

Q: Which inhibition does the source give for `c1ccc2c(N3CCCCCC3)nc(-c3ccncc3)nc2c1` here?
A: 37%

Q: With `CN1CCN(c2nc(-c3ccccn3)nc3ccccc23)CC1` as the molecule, how does the inhibition read?
A: 10.9%

Q: Which inhibition does the source give for `CCN1CCN(c2nc(-c3ccccn3)nc3ccccc23)CC1` here?
A: -2.25%

Q: Which inhibition does the source give for `c1ccc2c(N3CCOCC3)nc(-c3ccncc3)nc2c1` here?
A: -3.11%

Q: For `CCn1cc(C(=O)N2CCN(c3ccc([N+](=O)[O-])cc3)CC2)c(=O)c2ccc(C)nc21`, which inhibition is on record?
A: 6.57%

Q: With `O=S(=O)(O)c1nc2ccccc2[nH]1` as the molecule, how does the inhibition read?
A: -0.16%

Q: Which inhibition does the source give for `Cc1cc(=O)[nH]c(N/N=C/c2cc(C)n(-c3ccccc3)c2C)n1` here?
A: -2.65%

Q: Which inhibition does the source give for `S=C(Nc1ccc(Cl)cc1)NC1CC2CCCC(C1)N2C1CC1` (stereo not drawn) here?
A: -1.32%

Q: Which inhibition does the source give for `Cc1ccc(-n2c(C(C)n3nc(C)c([N+](=O)[O-])c3C)n[nH]c2=S)cc1` (stereo not drawn) here?
A: 3.01%

Q: For `Cc1ccc(C(=O)CSC2=NC(N)=C(C#N)C3(CCCCC3)C2C(N)=O)cc1` (stereo not drawn), which inhibition is on record?
A: -12.2%

Q: For `FC(F)(F)c1nnc2ccc(N3CCCC3)nn12`, which inhibition is on record?
A: -2.32%

Q: With `Fc1c(F)c(C(F)(F)F)c(F)c(F)c1N1CCN(c2ccc3nnc(C(F)(F)F)n3n2)CC1` as the molecule, how does the inhibition read?
A: 8.98%

Q: For `COc1ccc(NC(=O)COc2ncnc3ccccc23)cc1S(=O)(=O)N1CCOCC1`, which inhibition is on record?
A: -8.54%

Q: With `CCCc1[nH]n(-c2nc3ccccc3s2)c(=O)c1C=NCCCOC` as the molecule, how does the inhibition read?
A: -3.55%

Q: Which inhibition does the source give for `Cc1ccc(C)c(C(=O)Nc2cc(C)nn2-c2nc(C)cc(C)n2)c1` here?
A: 22%

Q: For `Cc1cc(Nc2ccccc2)n(-c2ccc(Br)cc2)n1`, which inhibition is on record?
A: -7.48%

Q: Which inhibition does the source give for `CC(=O)Nc1cc(C)nn1-c1nc(C)cc(C)n1` here?
A: 3.43%

Q: For `COc1ccc(Nc2cc(C)nc(N3CCOCC3)n2)cc1`, which inhibition is on record?
A: 10.4%

Q: For `CNc1cc(C)nc(-n2nc(C)cc2C)n1`, which inhibition is on record?
A: 13%

Q: With `Cc1cc(Nc2ccccc2)n(-c2ccccc2)n1` as the molecule, how does the inhibition read?
A: 1.16%

Q: With `O=C(c1ccc(Cl)nc1)N1CCN(S(=O)(=O)c2ccc(Cl)cc2)CC1` as the molecule, how does the inhibition read?
A: 5.1%

Q: Which inhibition does the source give for `Cc1ccc(/C=C(/C#N)C(=O)NC(C)c2ccccc2)o1` (stereo not drawn) here?
A: 5.5%

Q: For `CCCC(c1nnnn1C(C)(C)CC)N1CCN(C2CCCC2)CC1` (stereo not drawn), which inhibition is on record?
A: 3.73%

Q: For `CC(=O)Nc1ccccc1C(=O)C(=O)Nc1ccc(C(=O)N2CCOCC2)cc1`, which inhibition is on record?
A: -0.85%

Q: For `Cc1ccc(C2C(C(=O)c3sc(C)nc3C)=C(O)C(=O)N2CCN(C)C)o1` (stereo not drawn), which inhibition is on record?
A: -6.12%

Q: With `COc1ccc(S(=O)(=O)Nc2ccc(N3CCOCC3)cc2)cc1[N+](=O)[O-]` as the molecule, how does the inhibition read?
A: -1.81%

Q: For `COC(CNc1cc(=O)oc2ccccc12)OC`, which inhibition is on record?
A: 3.54%

Q: With `O=C(COC(=O)CC1CC2CCC1C2)Nc1c(F)cccc1F` (stereo not drawn) as the molecule, how does the inhibition read?
A: -6.22%

Q: For `CCN(CC)CCNC(=O)c1ccc(NC(C)=O)cc1`, which inhibition is on record?
A: -2.03% and 6.46%

Q: Which inhibition does the source give for `CCCCOC(=O)c1ccc(NC(=O)C(=O)NCc2ccco2)cc1` here?
A: 5.24%

Q: Which inhibition does the source give for `CCCCNc1ccc(C(=O)OCCN(C)C)cc1` here?
A: 5.64%

Q: Which inhibition does the source give for `CCOC(=O)c1ccc(NC(=O)C(=O)NCCc2ccc(OC)cc2)cc1` here?
A: 2.35%

Q: Which inhibition does the source give for `CCOC(=O)c1ccc(NC(=S)NCc2cccnc2)cc1` here?
A: -9.64%

Q: Which inhibition does the source give for `CCN(CC)CCNC(=O)C(=O)Nc1ccc(C(=O)OC)cc1` here?
A: 0.58%

Q: With `CCCCOC(=O)c1ccc(NC(=O)c2c(OC)cccc2OC)cc1` as the molecule, how does the inhibition read?
A: -7.36%

Q: For `CCCCOC(=O)c1ccc(NC(C)=O)cc1`, which inhibition is on record?
A: 58.3%

Q: With `CCOc1cc(CNc2ccc(N(C)C)cc2)cc(Br)c1OCC(=O)NC(C)(C)C` as the molecule, how does the inhibition read?
A: 13.9%

Q: Which inhibition does the source give for `O=C(Cn1nnc2ccccc21)OCc1ccccc1` here?
A: 3.11%

Q: Which inhibition does the source give for `CC(C(=O)Nc1ccc(C(=O)O)cc1)N1C(=O)c2ccccc2C1=O` (stereo not drawn) here?
A: 2.02%

Q: Which inhibition does the source give for `CC1C(=O)NN=C1C(=O)N/N=C/c1ccco1` (stereo not drawn) here?
A: 4.15%

Q: For `N/C(CN1CCCC1=O)=N\OC(=O)c1ccccc1Cl`, which inhibition is on record?
A: -4.21%

Q: For `CC(C)(C)C(=O)Nc1ccc(N=Nc2ccccc2)cc1`, which inhibition is on record?
A: 1.74%

Q: For `COc1ccc(C2=NOC(C)(c3nnc(-c4ccncc4)o3)C2)cc1` (stereo not drawn), which inhibition is on record?
A: 3.27%

Q: Which inhibition does the source give for `O=C(c1csc2c1CCCC2)N1CCCCC1` here?
A: -7.91%
